This is an account of results in PubChem BioAssay AID588344 (National Center for Advancing Translational Sciences (NCATS), 2011).

Each structure is given as a SMILES string. The list shows a part of the results. Results filed as inconclusive are left out. The source made the active and inactive calls. The call rests on the fitted dose curve; in most records, active means well fitted inhibition curve with a large enough effect; inconclusive means small, poorly fitted or top-dose-only effect; inactive means flat fitted curve, though single readings scatter.
Potency means the concentration at half of the fitted maximal effect.

Chain of Histone-lysine N-methyltransferase EHMT2 (Homo sapiens) (Q96KQ7 913-1193 limits assumed): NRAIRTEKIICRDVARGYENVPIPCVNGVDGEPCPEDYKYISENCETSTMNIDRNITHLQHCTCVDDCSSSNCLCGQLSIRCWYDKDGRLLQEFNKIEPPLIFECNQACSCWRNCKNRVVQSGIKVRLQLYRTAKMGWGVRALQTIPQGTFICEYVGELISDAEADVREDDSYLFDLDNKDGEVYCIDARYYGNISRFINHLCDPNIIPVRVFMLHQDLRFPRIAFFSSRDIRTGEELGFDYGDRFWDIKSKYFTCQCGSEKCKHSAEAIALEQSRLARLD

This experiment deals with Histone-lysine N-methyltransferase EHMT2 (Homo sapiens) (UniProt Q96KQ7). As to the kind of experiment: qHTS Assay for Inhibitors of Histone Lysine Methyltransferase G9a: Hit Confirmation. Further: nearly all actives have a fitted effect of over 65% in size. As to conditions: G9a H3K9 monomethylation, AlphaScreen, 2 h. An excerpt:
Methylated lysines, on the N-terminal tails of histone proteins serve as epigenetic markers to recruit factors that can then modify local chromatin structure to lead to functional consequences. G9a and other members of the SUV39 family of the SET domain-containing superfamily of histone lysine methyltransferases (HMT) have been identified to specifically methylate Lys9 of histone H3 (H3K9). G9a catalyzes the mono- and di-methylation of H3K9 in mammalian euchromatic regions, where the resulting H3K9me2 is indicative of transcriptional repression. […] The inhibition of G9a will result in transcriptional activation and work synergistically with DNA methyltransferase and histone deacetylase inhibitors, to kill cancer cells. This qHTS assay for identification of G9a inhibitors is a chemiluminescence based AlphaScreen (PerkinElmer). Methylation of biotinylated-histone peptide is measured through specific antibody-based detection, in conjunction with streptavidin-coated donor and anti-IgG antibody-coated acceptor beads. The method is particularly well suited for detection of inhibitors acting by the desired histone peptide competitive mechanism and is applicable to testing other HMTs. Although AlphaScreen has significant advantages with its utility in a variety of epigenetic target assays, the primary screening data provided in this deposition should be used with caution due to the prevalence of screening artifacts. An AlphaScreen counterscreen is highly recommended to be run against any putative actives to eliminate non specific artifacts. Alternatively, one can use other AlphaScreen assays in PubChem to filter out promiscuous hits. Quinn et al. A chemiluminescence-based method for identification of histone lysine methyltransferase inhibitors. Mol Biosyst 6(5): 782-8. 2010. PMID: 20567762 [2] Baell,Holloway. New substructure filters for removal of pan assay interference compounds (PAINS) from screening libraries and for their exclusion in bioassays. J Med Chem. 53(7):2719-40. 2010. PMID: 20131845 NIH Chemical Genomics Center [NCGC] NIH Molecular Libraries Probe Production Network [MLPCN] MLPCN Grant: MH084681-02 Assay Submitter (PI): Structural Genomic Consortium - Toronto, Peter Brown
To each well, 2 uL of HMT enzyme (final 20 nM) will be added using a nanoliter dispenser. The G9a- and GLP-inhibitor BIX-01294 will be used as an intraplate control, with a 16-point titration in duplicate. A Kalypsys pin-tool will be employed to transfer 23 nL of library compound solution in DMSO to each well. Following a 15 min incubation of enzyme with compounds at room temperature, 1 uL mixture of b-H3K9 peptide substrate (final 500 nM) and SAM cofactor (final 20 uM) will be added. Reactions are allowed to proceed at room temperature for 2 hours. Methylated b-H3K9 peptide product is detected with 0.5 ug/mL rabbit polyclonal anti-monomethyl histone H3K9 antibody (Abcam Inc., Cambridge, MA) and 20 ug/mL each streptavidin-coated donor and anti-rabbit IgG acceptor AlphaScreen beads. Antibody and beads will be added in a 1 uL dispense, for a final volume of 4 uL, and plates will be incubated protected from the light for 10 min at room temperature. Microplates will then be read on an EnVision multilabel plate reader using the 1,536 plate HTS AlphaScreen aperture (excitation time 80 ms, measurement time 240 ms).
Background: qHTS replaces the single test concentration by a dilution series.
As for `CCOC(=O)c1c(NC(=O)COc2cc(C)ccc2C(C)C)sc(C)c1C`, the Potency is 5.64 µM (active).
For `CCOC(=O)N1CCc2c(sc(NCc3cccc(F)c3)c2C(=O)Nc2ccccc2OCC)C1`, the Potency was 4.57 µM (active).
The result for `CCOc1ccc(NC(=O)c2c(NC(=O)Cc3ccccc3)sc3c2CCCCC3)cc1` reads 4.57 µM (active); that for `CCCCNC(=O)CSc1nc2ccc(NC(=O)CSc3nnc(N)s3)cc2s1`, 1.42 µM (active); that for `CCOc1ccc(NC(=O)c2c(NC(=O)Cc3ccccc3)sc3c2CCC(C)C3)cc1` (stereo unspecified), 2.57 µM (active).
As to `CCOC(=O)c1ccc(-n2c(CCC(=O)O)ccc2-c2ccccc2)cc1`, the Potency is 31.6 µM (active).
Regarding `CC(NC(=O)c1ccco1)C(=O)Nc1nc(-c2ccccn2)cs1` (stereo unspecified), the Potency is 7.96 µM (active).
For the compound `CCOC(=O)N1CCN(C(c2cccnc2)c2ccc3cccnc3c2O)CC1` (stereo unspecified), the Potency is 0.159 µM (active).
For `CCn1c(SCC(=O)Nc2cccc(F)c2)nnc1-c1cc2cc(Br)ccc2o1`, the Potency is 5.01 µM (active).
Next, `CCc1ccc(NC2Nc3cc(C)nn3S2)cc1` (stereo unspecified): 1.78 µM (active).
Consider `c1ccc(-c2nnc3n2NC(c2ccc4c(c2)OCO4)S3)cc1` (stereo unspecified), for which the Potency was 0.178 µM (active).
With `COCCCNCC(=O)Nc1sc(C)c(C)c1C(=O)OC`, the Potency was 31.6 µM (active).
The result for `CCc1ccc(Nc2ncc3c(n2)CC(c2ccco2)CC3=O)cc1` (stereo unspecified) reads 31.6 µM (active); that for `CCOC(=O)c1ccc(NC(=O)CSc2ncccn2)cc1`, 0.632 µM (active).
Next, `Cc1ccccc1C(=O)Nc1ccc(N2CCCCCC2)cc1`: 2.83 µM (active); `Cc1ccc(-c2cnc(NCc3ccc(C(C)C)cc3)n2C)cc1`: 31.6 µM (active).
